# Laboratory results reported in PubChem BioAssay AID602292 (National Center for Advancing Translational Sciences (NCATS), 2012).
# Screen size: about 1,300 compounds; about 380 (29%) were called active. About 37% were inconclusive and are not listed. The list shows a part of the results. Unmarked numbers belong to inactive results. Calls come from the whole dose curve; as a rule, active = well fitted inhibition curve with a large enough effect; inconclusive = small, poorly fitted or top-dose-only effect; inactive = flat fitted curve, though single readings scatter.
# Molecular target: Thyrotropin receptor (Homo sapiens) (UniProt P16473)
# Assay: qHTS for antagonists of the Thyroid Stimulation Hormone Receptor: Hit Validation in Primary Screen; note: nearly all actives have a fitted effect of over 80% in size;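 for activity change, negative = inhibition: cells stimulated with TSH at EC80 of 4 nM during compound exposure; cAMP by competitive HTRF where cellular cAMP lowers the 665 nm FRET signal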
# Conditions: TSHR-expressing cells, cAMP antagonist mode; series mostly up to 58 µM; activity change, negative = inhibition: at the top concentration
# Summary of the method: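 Competitive HTRF detected cAMP in lysates of TSHR cells, read 30 minutes after antibody and d2 addition at room temperature. Before lysis, cells had 2 hours at 37 deg C with compound plus EC80 TSH, 4nM final.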
# % is set by controls: 0 for no effect and ±100 for the full control effect; potency is the fitted concentration of half-maximal effect.
# Chain of Thyrotropin receptor (Homo sapiens) (P16473 whole entry, looked up): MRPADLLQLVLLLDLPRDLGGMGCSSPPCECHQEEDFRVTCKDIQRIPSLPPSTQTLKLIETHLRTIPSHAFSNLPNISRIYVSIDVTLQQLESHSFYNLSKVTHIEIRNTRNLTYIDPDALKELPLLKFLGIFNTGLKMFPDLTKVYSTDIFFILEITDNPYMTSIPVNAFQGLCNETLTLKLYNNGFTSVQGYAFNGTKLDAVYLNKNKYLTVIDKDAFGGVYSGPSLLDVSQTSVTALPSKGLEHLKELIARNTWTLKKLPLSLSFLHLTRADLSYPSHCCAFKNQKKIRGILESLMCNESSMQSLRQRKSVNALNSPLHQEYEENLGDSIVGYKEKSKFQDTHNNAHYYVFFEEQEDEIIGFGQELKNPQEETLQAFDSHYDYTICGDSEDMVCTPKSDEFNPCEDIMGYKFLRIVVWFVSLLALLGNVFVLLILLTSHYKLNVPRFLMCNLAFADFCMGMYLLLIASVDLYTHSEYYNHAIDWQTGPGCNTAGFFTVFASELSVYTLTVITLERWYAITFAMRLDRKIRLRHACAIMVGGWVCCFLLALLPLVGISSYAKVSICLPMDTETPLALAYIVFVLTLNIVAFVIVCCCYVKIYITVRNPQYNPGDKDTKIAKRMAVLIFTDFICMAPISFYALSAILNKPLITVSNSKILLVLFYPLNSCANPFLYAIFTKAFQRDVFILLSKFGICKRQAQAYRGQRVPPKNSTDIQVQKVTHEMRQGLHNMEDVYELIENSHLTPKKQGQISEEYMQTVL
Structure (SMILES),"activity change, negative = inhibition [%]",Potency
Cn1c(N)c(Sc2ccccc2[N+](=O)[O-])c(=O)n(C)c1=O,-4.78,
CCc1ccc(N/C(SCc2cccc(F)c2)=C(/C#N)C(=O)NCc2ccco2)cc1,-5.33,
COC(=O)c1nc2n(n1)C(c1cccc(Cl)c1)C1=C(CCCC1=O)N2 (stereo not given),-1.3,
CC(NC(=O)/C(C#N)=C/c1ccc([N+](=O)[O-])o1)c1ccccc1 (stereo not given),,30.1 µM (active)
COc1ccc(-c2nn(-c3ccccc3)cc2/C=N/NC(=O)c2ccc(Br)o2)cc1,,9.53 µM (active)
O=C(NCCN1CCOCC1)c1c(Cl)cccc1Cl,-6.48,
O=c1/c(=C/c2ccc(O)c([N+](=O)[O-])c2)sc2nc3ccccc3n12,,3.79 µM (active)
CC[n+]1c(/C=C/c2ccc(N(C)C)cc2)ccc2ccccc21,,26.9 µM (active)
COc1ccc(CNC(=O)CCS(=O)(=O)c2ccc3c(c2)CCN3C(C)=O)cc1,-3.72,
COc1ccc(CCNc2ncnc3sc(C)cc23)cc1OC,,19 µM (active)
Cc1ccc2c(c1)[nH]c1c(N3CCN(Cc4ccccc4)CC3)ncnc12,,30.1 µM (active)
CC(C)C(c1nnnn1Cc1ccco1)N1CCN(c2nc3ccccc3s2)CC1 (stereo not given),,30.1 µM (active)
CCOc1ccccc1-n1c(=S)sc2c(=O)n(-c3ccc(F)cc3)c(SCC(=O)O)nc21,-3.34,
COc1cc2c(cc1OC)CN(C(=S)NC(=O)c1ccccc1)CC2,1.18,
CC1CCCCN1C(=O)CSCC(=O)Nc1nc(-c2cccs2)cs1 (stereo not given),,30.1 µM (active)
COc1ccc2cc(/C=C3\SC(=S)NC3=O)c(N3CCOCC3)nc2c1,,3.38 µM (active)
CC(=O)c1cccc(NC(=O)c2sc3nc4n(c(=O)c3c2C)CCCC4)c1,-17.4,
CCc1ccc(/C=C/C(=O)c2cc(Br)ccc(=O)c2O)cc1,,9.53 µM (active)
c1ccc(C(c2nnnn2Cc2ccco2)N2CCN(c3nc4ccccc4s3)CC2)cc1 (stereo not given),-5.7,
O=C(Nc1nc(-c2ccccc2)cs1)c1ccccc1NS(=O)(=O)c1ccc(F)cc1,,3.38 µM (active)

Structure (SMILES),"activity change, negative = inhibition [%]",Potency
Cc1[nH]n(C)c(=O)c1C(=O)c1c(-c2c(Cl)cccc2Cl)noc1C,-5.39,
Cc1nn(-c2ccc(N3CCOCC3)nn2)c(C)c1CCC(=O)NCc1ccccc1F,-2.51,
CCc1nnc(NC(=O)c2ccc(Cl)c(S(=O)(=O)N3CCc4ccccc43)c2)s1,,7.57 µM (active)
CC[C@@H](C(=O)[C@@H](C)[C@@H](O)[C@H](C)CCc1ccc(C)c(O)c1C(=O)O)[C@H]1O[C@](CC)([C@H]2CC[C@](O)(CC)[C@H](C)O2)C[C@@H]1C,,4.78 µM (active)
O=C(O)c1ccc(S(=O)(=O)/N=C2\C=C(Nc3ccccc3F)C(=O)c3ccccc32)cc1,,37.9 µM (active)
COc1ccc(C(CC(=O)N2CCOCC2)c2c(OC)cc(OC)c3c(-c4ccccc4)cc(=O)oc23)cc1 (stereo not given),-7.58,
CCc1nn(CC(=O)N2CCCCCC2)c(=O)c2cc3ccccc3n12,-6.57,
CCCCn1c(NC(=O)c2ccccc2Cl)c(C#N)c2nc3ccccc3nc21,,15.1 µM (active)
Cc1ccc(S(=O)(=O)NCCNc2ccc([N+](=O)[O-])cc2)cc1,-6.89,
CC(C)NC(=O)COc1coc(CN2CCN(c3ccccc3F)CC2)cc1=O,-7.58,
CCOCCCNC(=O)C(NC(=O)c1ccc(=O)[nH]c1)c1ccc(Cl)cc1 (stereo not given),-2.3,
CCCCCCSc1ccc(-c2nc3ccc(Cl)cn3c2NCCCC)cc1OC,-8.61,
Cc1cc(C(=O)CSc2nc3ccccc3[nH]2)c(C)n1CC1CCCO1 (stereo not given),,21.3 µM (active)
COc1ccc(N(CC(=O)Nc2cc(Cl)ccc2OC)S(=O)(=O)c2c(C)noc2C)cc1,-11.3,
Cc1ccc(CN2C(=O)c3ccccc3Sc3ccc(C(=O)NCCN4CCOCC4)cc32)cc1,-8.21,
Cc1ccc(S(=O)(=O)N(CC(=O)NCc2ccccn2)c2ccc(Cl)cc2)cc1,-3.4,
CC(C)OCCCn1c(=O)c2ccccc2n2c(CCC(=O)NC3CCN(Cc4ccccc4)CC3)nnc12,-5.01,
Cc1ccccc1NC(=O)CCc1c(C)nn(-c2ccc(N3CCOCC3)nn2)c1C,-1.58,
Cc1ccc(NC(=S)c2nc3ccccc3s2)cc1,-10.7,
CC(=O)c1c(O)cc(O)c(C(C)=O)c1O,,30.1 µM (active)

Structure (SMILES),"activity change, negative = inhibition [%]",Potency
O=C(Nc1cc(Sc2nc3ccccc3s2)cc([N+](=O)[O-])c1)c1ccccc1F,-6.57,
CC(C)c1cc(=O)n2[nH]c(SCc3ccccc3)nc2n1,-0.807,
COC(=O)CN1C(=O)COc2ccc(S(=O)(=O)N3CCCC3)cc21,-2.77,
CCSc1ccc(C(=O)Nc2ccc(Br)cn2)cc1[N+](=O)[O-],-1.87,
O=C(NCc1ccc(F)cc1)c1ccncc1,-3.08,
COc1ccc(NC(=O)Cc2nc3ccccc3[nH]2)cc1,-2.71,
COc1cc(NC(=O)c2cc3ccccc3cc2O)c(OC)cc1Cl,,10.7 µM (active)
CCCCNC(=O)c1sc(=S)n2c1[nH]c(=O)c1ccccc12,,4.78 µM (active)
O=C(/C=C/c1ccc(Cl)cc1Cl)NCCSCc1ccccc1,,21.3 µM (active)
Nc1ccccc1N=Cc1ccc(-c2cccc(Cl)c2)o1,,37.9 µM (active)
CC(C)N(C(=O)Cn1c(-c2cccnc2)ccc(C#N)c1=O)C(C)C,-6.8,
CCCCOCCCNc1ncnc2c1[nH]c1ccccc12,,30.1 µM (active)
O=C(O)c1ccccc1NS(=O)(=O)c1cccc(-n2sc3ccccc3c2=O)c1,,23.9 µM (active)
CC1CCN(Cc2c(C(=O)N/N=C/c3cc(Cl)ccc3O)nnn2-c2nonc2N)CC1,-5.21,
Cc1ccc(-n2c(Cl)c(Cl)nc(Cl)c2=O)cc1,,26.9 µM (active)
CSc1nc(-c2ccc(Cl)cc2Cl)[nH]c(=O)c1C#N,,6.75 µM (active)
CC(=O)N1c2ccc(S(=O)(=O)N3CCC(C(=O)NC4CCCCC4C)CC3)cc2CC1C (stereo not given),-8.1,
CCOc1ccccc1NC(=O)CSc1nc2ccccc2c(=O)n1CC1CCCO1 (stereo not given),-5.07,
Cc1nc(SCC(=O)N2CCN(c3ccccc3)CC2)n[nH]1,-6.86,
Cc1ccc(Sc2ncccc2NC(=O)c2ccccc2Cl)cc1,-0.893,
